Compound activity: PubChem BioAssay, The Scripps Research Institute Molecular Screening Center
An excerpt weighted towards active compounds, which were near 3.3% of everything screened.
ABHD5-PLIN5 inh = inhibitors of human ABHD5-perilipin-5 interaction. Q00G26+Q8WTS1. Split G. princeps luciferase complementation, luminescence, 4 h. inhibition, % at 4 µM. 0.78% of 360,000 active;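 active = inhibition above the mean inhibition across every tested compound plus 3 SD, cut at about 22% in these data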;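 note: 0% = DMSO only wells and the 100% control is not disclosed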
TLR9-MyD88 block = blocks human TLR9 binding to MyD88. Q9NR96+Q99836. CHO BLA complementation TLR9-MyD88, CCF4 FRET ratio. inhibition, % at 4.98 µM. 0.21% of 340,000 active;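 active = inhibition above the mean over all tested compounds plus 3 SD, cut at about 21% in these data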;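 note: 0% = DMSO only wells and 100% = clavulanate BLA inhibitor control wells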
PRMT1 inh = PRMT1 (human) inhibition, primary screen | inhibition, % at 2.79 µM | Q99873 | recombinant PRMT1, activity-based probe fluorescence polarization | 1.3% of 370,000 active;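 active = inhibition above about 21% made by adding two undisclosed values, limit read from the data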
TLR4 MyD88 comp = TLR4-MyD88 interaction inhibition in cells. O00206+Q99836. HeLa CL3-4 TLR4/MyD88 BLA complementation, FRET ratio. inhibition, % at 8.4 µM. 0.18% of 200,000 active; in the data active = inhibition above about 25%;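 note: 0% = vehicle and 100% = reference inhibitor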
Target sequence (O00206 whole entry, looked up): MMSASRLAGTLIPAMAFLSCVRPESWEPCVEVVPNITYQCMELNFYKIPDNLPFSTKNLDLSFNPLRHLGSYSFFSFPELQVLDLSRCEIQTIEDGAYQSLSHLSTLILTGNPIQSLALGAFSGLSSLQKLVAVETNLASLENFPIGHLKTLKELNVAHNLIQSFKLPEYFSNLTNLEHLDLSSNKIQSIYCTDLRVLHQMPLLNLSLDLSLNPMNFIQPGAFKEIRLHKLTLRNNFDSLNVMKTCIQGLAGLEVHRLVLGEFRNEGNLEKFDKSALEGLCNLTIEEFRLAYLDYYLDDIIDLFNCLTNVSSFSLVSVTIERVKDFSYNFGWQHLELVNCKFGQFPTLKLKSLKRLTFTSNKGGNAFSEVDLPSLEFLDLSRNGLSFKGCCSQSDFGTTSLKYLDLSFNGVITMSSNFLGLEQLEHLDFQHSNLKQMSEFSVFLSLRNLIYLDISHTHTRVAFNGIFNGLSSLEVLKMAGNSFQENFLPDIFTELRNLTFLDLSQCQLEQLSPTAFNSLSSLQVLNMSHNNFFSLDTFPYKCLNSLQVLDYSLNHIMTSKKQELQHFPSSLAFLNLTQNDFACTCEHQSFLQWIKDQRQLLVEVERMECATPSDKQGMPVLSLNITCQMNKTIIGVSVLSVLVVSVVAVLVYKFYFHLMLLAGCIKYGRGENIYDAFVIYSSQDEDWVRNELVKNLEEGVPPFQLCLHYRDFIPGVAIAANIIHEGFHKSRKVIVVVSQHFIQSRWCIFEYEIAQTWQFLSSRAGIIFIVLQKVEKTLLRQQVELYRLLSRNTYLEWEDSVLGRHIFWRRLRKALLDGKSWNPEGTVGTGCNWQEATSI
Target sequence (Q99836 whole entry, looked up): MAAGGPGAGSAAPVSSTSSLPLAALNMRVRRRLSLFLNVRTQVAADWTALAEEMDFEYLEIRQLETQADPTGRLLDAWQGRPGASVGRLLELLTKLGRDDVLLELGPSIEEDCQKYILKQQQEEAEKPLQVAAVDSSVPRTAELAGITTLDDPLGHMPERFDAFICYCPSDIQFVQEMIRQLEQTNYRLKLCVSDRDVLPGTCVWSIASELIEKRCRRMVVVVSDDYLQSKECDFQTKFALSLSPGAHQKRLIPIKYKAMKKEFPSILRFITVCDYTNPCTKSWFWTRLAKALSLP
NOD2-RIPK2 inh = blocks binding of human NOD2 to RIPK2; O43353; CHO BLA complementation NOD2-RIPK2, CCF4 ratio; inhibition, % at 4.98 µM; 0.38% of 360,000 active; in the data active = inhibition above about 21%;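 note: 0% = vehicle only and 100% = reference blocker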
rCAG binder = r(CAG) repeat RNA binding; inhibition, % at 3 µM; TO-PRO-1 dye displacement fluorescence; 1.3% of 370,000 active;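 active = inhibition above the plate cutoff, the mean of all test compounds on that plate plus 3 SD, cut at about 35% in these data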;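 note: 0% = DMSO alone and 100% = 100 µM mitoxantrone as full dye displacement; higher means more dye released from RNA so lower well fluorescence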
rCAG binder conf = r(CAG) RNA repeat binding, confirmation. shares compounds with rCAG binder. TO-PRO-1 dye displacement fluorescence. inhibition, % at 3 µM. 70% of 4,300 active. AID 652065;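 active = inhibition above a per-plate cutoff, the mean inhibition of sample wells plus 3 SD, cut at about 35% in these data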;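 note: loss of TO-PRO-1 fluorescence as compound displaces dye from 1x1 AA loop RNA; 0% = DMSO only wells and 100% = 100 µM mitoxantrone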
dCAG dye counter = DNA CAG dye complex inhibition counter-screen; shares compounds with rCAG binder; d(CAG) DNA oligo TO-PRO-1 dye displacement, fluorescence; inhibition, % at 3 µM; 94% of 4,300 active;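 active = inhibition above its plate's cutoff, the mean test-well inhibition plus 3 SD, cut at about 4.8% in these data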;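 note: 0% = DNA dye mix with DMSO and 100% = 100 µM mitoxantrone; hits displace the dye from DNA and so lower well fluorescence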
DNA CAG DR = DNA CAG dye complex inhibition, dose response counter-screen; shares compounds with rCAG binder; DNA CAG/GTC duplex TO-PRO-1 dye displacement fluorescence; AID 686960; 20% of 250 active; IC50, µM; in the data active = IC50 below about 10 µM
* = called active by the depositor; / = no result shown.

SMILES	ABHD5-PLIN5 inh	TLR9-MyD88 block	PRMT1 inh	TLR4 MyD88 comp	NOD2-RIPK2 inh	rCAG binder	rCAG binder conf	dCAG dye counter	others
O=C(O)c1ccc(Cl)c2c1C1C=CCC1C(c1ccccn1)N2 (centres undefined)	/	/	/	-4	/	/	/	/
N#Cc1c(-c2ccccc2)nc(SCC(=O)Nc2ccccc2F)[nH]c1=O	-1	1	16	8	-3	44*	32	8.2*
COC(=O)c1sccc1S(=O)(=O)NCc1ccc(S(N)(=O)=O)cc1	2	12	4	/	-6	3	/	/
COc1ccc(-c2nc3ccc(Br)cn3c2Cc2ccccc2C(F)(F)F)cc1OC	-5	/	-4	/	-8	43*	19	4.8*
O=C(Nc1ccc([N+](=O)[O-])cc1)Nc1nc(-c2ccc(Cl)s2)cs1	-7	-3	-1	7	-10	51*	68*	48*
COc1ccc(CN(C)S(=O)(=O)c2nnc(NC(=O)c3cccc(C)c3)s2)cc1OC	-2	6	0	/	-4	67*	53*	17*
CC1(C(=O)NS(=O)(=O)c2ccc(F)cc2F)CCN1C(=O)Cc1ccccc1 (centres undefined)	-5	/	-1	/	1	3	/	/
Cc1ccc(S(=O)(=O)CCC(=O)OCC(=O)NC(C)c2ccccc2)cc1 (centres undefined)	-8	13	-1	/	4	2	/	/
COc1cc(NC(=O)Nc2nc(C(N)CCc3ccccc3)cs2)cc(OC)c1OC (centres undefined)	2	/	-4	/	3	35*	30	2
Cc1ccc(/C=C/C(=O)NCc2ccco2)o1	/	/	13	-4	/	13	/	/
Cc1ccc(-n2c(O)c(C=Nc3ccccc3-c3n[nH]c(=S)[nH]c3=O)c3ccccc3c2=O)cc1C	8	3	19	7	-2	77*	81*	48*
Cc1ccc(C(=O)OC(C)C(=O)c2cc(C)c(C)cc2C)o1 (centres undefined)	3	0	/	/	-11	/	/	/
Cc1cc(NS(=O)(=O)c2ccc(NC(=O)C(C)Oc3cc(C)c(Cl)c(C)c3)cc2)no1 (centres undefined)	-1	-5	-4	/	1	69*	66*	28*
CCc1ccccc1NC(=O)CCc1c(C)nn(-c2ccc(N3CCOCC3)nn2)c1C	-4	-13	4	/	-5	-5	/	/
CSCCC(C(=O)NCc1ccccc1)n1c(-c2ccc3c(c2)CCO3)nc2ccccc21 (centres undefined)	-4	/	-3	/	-8	2	/	/
CCOC(=O)c1c(-c2ccc(C)c(C)c2)csc1NC(=O)C1CC=CCC1C(=O)O (centres undefined)	0	7	5	3	-13	44*	58*	19*
O=C(Nc1ccc(S(=O)(=O)Nc2nccs2)cc1)C1CC(=O)N(c2ccc(Cl)cc2)C1 (centres undefined)	0	3	0	/	-9	54*	41*	15*
CN(C)S(=O)(=O)c1cccc(NC(=S)NNC(=O)c2cc3ccccc3cc2O)c1	4	5	4	/	0	87*	86*	56*
Oc1c(Cl)cc(Cl)cc1C=Nc1cc(C(F)(F)F)ccc1N1CCc2ccccc2C1	-8	-3	-1	/	0	12	/	/
C=CCn1c(Cc2ccccc2)n[nH]c1=S	-3	8	-3	-6	-4	0	/	/
Cc1sc2nc(CN3CCOCC3)nc(NS(=O)(=O)c3cc(Cl)ccc3Cl)c2c1C	-3	-1	0	/	0	53*	46*	10*
COc1ccc(-c2csc(NC(=S)NC(=O)/C=C/c3ccco3)n2)cc1Br	0	/	5	/	-16	67*	33	16*
CC(SCc1ccccc1)C(=O)Nc1ccccc1F (centres undefined)	/	14	1	/	/	-1	/	/
Cc1ccc(S(=O)(=O)Nc2ccc3cn[nH]c3c2)cc1C	15	/	8	/	11	6	/	/
Cc1nn(-c2cccc(C(F)(F)F)c2)c(Cl)c1/C=N/Nc1cccc(C(=O)O)c1	-2	0	5	-2	3	44*	57*	19*
